High-throughput results: PubChem BioAssay, National Center for Advancing Translational Sciences (NCATS)
Shown are actives, neighbours in structure and some others; about 0.45% of the full set was active somewhere.
FMDV RLuc: Primary qHTS Assay for Foot and Mouth Disease Virus Antivirals against NCGC Sytravon and CBC Compound Libraries: Renilla Luciferase Signal. FMDV replicon cells, Renilla luciferase signal. Potency, µM (doses to about 57.5 µM), for the others: top-dose activity change, negative = inhibition, hits mostly inhibitors. 0.32% of 120,000 active; also: nearly all actives have a fitted effect of over 55% in size
FMDV FLuc: Primary qHTS Assay for Foot and Mouth Disease Virus Antivirals against NCGC Sytravon and CBC Compound Libraries: Firefly Luciferase Signal; FMDV antiviral cell assay, firefly luciferase signal; Potency, µM (top dose mostly 57.5 µM), for the others: at the highest dose activity change, negative = inhibition, actives largely listed as inhibitors; 0.23% of 120,000 active; AID 1745856, 2022; also: nearly all actives have a fitted effect of over 60% in size
Starred values were filed as active, the others as inactive; ? = inconclusive. Calls follow the shape of the full dose curve. % is scaled to controls: 0 for no effect and ±100 for the full control effect; potency is read from the fitted curve at half-maximal effect.

SMILES | FMDV RLuc | FMDV FLuc
CC(C)NS(=O)(=O)c1cccc(C(=O)Nc2ccc(N3CCCCC3)c3ccncc23)c1 | -0.8% | ?
c1ccc(CNc2nc(Nc3ccccc3)nc3ccccc23)cc1 | 12.6µM* | ?
N#CC1(NC(=O)CSCc2ccc(Cl)cc2)CCCCCC1 | 56.4% | 24.0%
O=S(=O)(Nc1ccc(-c2nnc3n2CCCCC3)cc1)c1ccc2c(c1)OCCCO2 | 116.4% | 7.0%
N#CCOc1ccc(COc2cccc(C#N)c2)cc1 | 7.7% | 111.1%
O=Cc1ccc(OCC2CC2)c2ccccc12 | 5.62µM* | ?
Cc1ccc(C(=O)COC(=O)CCCC(=O)Nc2cc(C(F)(F)F)ccc2Cl)cc1[N+](=O)[O-] | -4.3% | -8.4%
CS(=O)(=O)N1CCc2cc(C(=O)Nc3ccc(C(F)(F)F)cc3)ccc21 | 31.6µM* | ?
COc1cc(NC(=O)Nc2ccc(F)cc2F)c(OC)cc1Cl | -20.3% | 41.7%
Cc1c(-c2ccccc2)oc2c(C(=O)NC(C)C3CC3)cccc2c1=O (stereo not given) | 17.5% | 19.3%
Nc1nccnc1C(=O)NCc1ccc(OCc2cccc(F)c2)cc1 | 11.2µM* | ?
CCCN1C(=O)CCc2cc(NS(=O)(=O)c3cc(C)ccc3C)ccc21 | 79.8% | ?
Cc1ccc(OCn2ccc(C(=O)NCc3c(C)nn(C)c3C)n2)c(C)c1 | 10µM* | 12.6µM*
CC1=C2C(=O)CC(c3cccc(Cl)c3)CC2=Nc2ccccc2N1 (stereo not given) | 17.8µM* | ?
O=c1c2cc([N+](=O)[O-])ccc2ncn1Cc1coc(-c2cccs2)n1 | 10.7% | 0.0%
COc1cc2c(cc1OCc1ccccc1)-c1nnc(-c3ccccc3)n1C(C)(C)C2 | 21.2% | 15.8%
CCOC(=O)c1cnc2c(OC)cccc2c1Nc1ccccc1 | -26.2% | 7.4%
O=C(Nc1cccc(S(=O)(=O)N2CCCCC2)c1)c1ccc(OCc2cn3ccccc3n2)cc1 | 0.0% | 0.0%
Cc1cccc(C(=O)c2c(C)c(CCC#N)n3ccccc23)c1 | -1.1% | 22.6%
CCc1nn2c(=O)cc(CNc3ccccc3NC(=O)c3ccccc3)nc2s1 | -2.2% | 6.8%
CCN1CCc2nc3sc(C(=O)Nc4cccc(Cl)c4C)c(N)c3cc2C1 | 7.08µM* | 12.6µM*
COc1ccc(NC(=O)C(C)Oc2cccc(C)c2C)c2cccnc12 (stereo not given) | 3.98µM* | ?
CCCCOc1ccc(C(=O)Nc2ccc3c(c2)N(C(C)=O)CCC3)cc1 | -11.9% | 1.26µM*
COc1cc(C#N)cc(Cl)c1OCc1ccc(C#N)cc1 | 6.2% | 11.5%
CC(C)COC(=O)c1ccc(NC(=O)C2=C(c3ccccc3)S(=O)(=O)CCO2)cc1 | -33.5% | -0.5%
O=C(Nc1cccc(-c2nc3c(s2)CCCC3)c1)C1CC1 | 0.0% | 79.4%
Cc1nn(CCC(=O)Nc2ccccc2Cl)c(=O)c(C#N)c1C | -12.0% | -6.7%
O=C1/C(=C/c2ccc(Br)cc2F)Cc2ccccc21 | 0.8% | 0.0%
FC(F)(F)c1ccc(/C=N/Nc2cc(C(F)(F)F)ccc2Cl)cc1 | 0.9% | 2.4%
